Screening results deposited in PubChem by The Scripps Research Institute Molecular Screening Center.
Shown are actives, neighbours in structure and some others; about 1.1% of the full set was active somewhere.
HTR5A inv ag: HTR5A inverse agonism, opioid heterodimer counter-screen | P47898 | HTR5A cell line, luminescence | inhibition, % at 9.3 µM | 340,000 compounds, 0.083% hits; in the data active means inhibition mostly above about 23%, no sharp cut-off; inactive means mostly below about 18%;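 further: 0% = cells with DMSO and 100% = no-cell wells with DMSO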
MOR-DOR ag-1: agonists of human mu-delta opioid receptor heterodimerization; P35372+P41143; cells, OPRM1-OPRD1 heterodimerization, luminescence; activation, % at 9.3 µM; 340,000 compounds, 0.3% hits; AID 504326;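 further: 0% = vehicle-treated cells and 100% = reference agonist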
Target sequence (P35372 whole entry, looked up): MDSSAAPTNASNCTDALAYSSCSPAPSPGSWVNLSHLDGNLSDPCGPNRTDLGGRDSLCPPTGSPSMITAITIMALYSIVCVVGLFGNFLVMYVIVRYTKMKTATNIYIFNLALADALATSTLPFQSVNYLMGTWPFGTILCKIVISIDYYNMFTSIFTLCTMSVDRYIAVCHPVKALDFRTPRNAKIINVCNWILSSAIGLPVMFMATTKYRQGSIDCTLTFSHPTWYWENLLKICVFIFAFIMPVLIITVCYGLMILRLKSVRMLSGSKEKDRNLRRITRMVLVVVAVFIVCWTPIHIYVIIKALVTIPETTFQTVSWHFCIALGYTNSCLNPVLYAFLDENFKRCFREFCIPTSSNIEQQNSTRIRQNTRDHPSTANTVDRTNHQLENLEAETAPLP
Target sequence (P41143 whole entry, looked up): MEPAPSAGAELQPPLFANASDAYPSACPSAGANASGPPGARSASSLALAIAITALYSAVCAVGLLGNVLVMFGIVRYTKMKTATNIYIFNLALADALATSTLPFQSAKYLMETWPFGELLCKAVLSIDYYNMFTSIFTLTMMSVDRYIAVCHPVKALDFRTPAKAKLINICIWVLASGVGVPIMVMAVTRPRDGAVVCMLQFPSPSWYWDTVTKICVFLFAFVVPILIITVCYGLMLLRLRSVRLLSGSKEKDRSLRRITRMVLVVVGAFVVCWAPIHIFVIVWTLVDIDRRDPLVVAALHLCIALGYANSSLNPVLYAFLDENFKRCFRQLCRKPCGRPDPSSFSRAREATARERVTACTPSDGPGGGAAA
OPRM1-OPRD1 inv: inverse agonist of human OPRM1-OPRD1 heterodimerization; cell-based MOR-DOR heterodimer luminescence, inverse agonism; P35372+P41143; AID 504357; 340,000 compounds, 0.21% hits; inhibition, % at 9.3 µM; in the data active means inhibition above about 22%, passing the limit was not always enough;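 further: 0% = cells with DMSO and 100% = wells without cells with DMSO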
HTR5A ag ctr: HTR5A agonism, opioid heterodimer counter-screen. P47898. activation, % at 9.3 µM. 340,000 compounds, 0.61% hits. HTR5A agonist assay, luminescence, cell-based; in the data active means activation mostly above about 9.5%, no sharp cut-off; inactive means mostly below about 7.6%;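 further: 0% = cells with vehicle only and 100% = reference agonist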
MOR-DOR ag-2: counter-screen for HTR5A agonists: OPRM1-OPRD1 heterodimerization agonism | shares compounds with HTR5A ag ctr | 800 compounds, 13% hits | activation, % at 9.3 µM | AID 504913 | U2OS counter-screen cells, complementation luminescence, 3 h
HTR5A ag confirm: confirmation of human HTR5A agonists | shares compounds with HTR5A ag ctr | HTR5A agonist cell assay, luminescence | activation, % at 9.3 µM | 800 compounds, 17% hits | AID 504915; in the data active means activation above about 17%;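 further: 0% = cells with vehicle only and 100% = full reference agonist response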
An asterisk follows results filed as active; · = no result given; ! = repeats disagree. Unless noted, no stated cut-off is given here; in the data, active means activation above about 18%; inactive means the rest.

SMILES | HTR5A inv ag | MOR-DOR ag-1 | OPRM1-OPRD1 inv | HTR5A ag ctr | MOR-DOR ag-2 | HTR5A ag confirm
O=C(NCCc1c[nH]c2ccccc12)/C(=C\c1cccnc1)NC(=O)c1ccccc1Br | -37 | -2 | 10 | 22* | 0 | 2
Cc1ccc(S(=O)(=O)N2CCOC2CNC(=O)C(=O)NCCc2c[nH]c3ccccc23)cc1 (stereo not given) | -118 | 0 | -1 | 54* | 0 | -2
CCCc1cc(=O)n2nc(N3CCC(C(=O)Nc4cccc(C(C)=O)c4)CC3)sc2n1 | 8 | -2 | 11 | 17* | 18 | 0
COc1cccc2cc(C(=O)N3CCc4ccccc43)c(=O)oc12 | 14 | -4 | 19 | -2 | · | ·
O=C(CN1CCCCC1)n1c2ccccc2c2ccccc21 | -63 | 2 | -12 | 24* | 13 | 4
O=C(CN(c1cccc(Cl)c1)S(=O)(=O)c1ccc(Cl)cc1)NCc1ccccn1 | 9 | -1 | 5 | 6 | · | ·
COc1ccc(-c2nc(C#N)c(N3CCc4ccccc4C3)o2)cc1OC | -42 | -2 | 9 | 18* | 0 | 1
CC(C)C[C@H]1C(=O)N2CCC[C@H]2[C@]2(O)O[C@](NC(=O)C3C=C4c5cccc6[nH]c(Br)c(c56)C[C@H]4N(C)C3)(C(C)C)C(=O)N12 (stereo not given in full) | -30 | 4 | -24 | 8 | · | ·
COc1ccc(C(=O)O)cc1S(=O)(=O)Nc1ccc2cn[nH]c2c1 | 2 | -2 | 8 | 0 | · | ·
CCC(C)(C)C1CCC2(CC1)NC(=O)N(CC(=O)NCCc1c[nH]c3ccccc13)C2=O (stereo not given) | -52 | 1 | -4 | 19* | 2 | 8
O=C(NCCc1c[nH]c2ccccc12)C1CCN(c2nnc(N3CCCC3=O)s2)CC1 | -118 | -2 | 8 | 42* | 2 | 47*
CS(=O)(=O)c1ccc2nc(NC(=O)CCNC(=O)c3ccc([N+](=O)[O-])cc3)sc2c1 | -59 | 3 | -17 | 20* | 1 | 4
O=C(O)C1CCCCC1C(=O)NCCc1c[nH]c2ccccc12 (stereo not given) | -213 | -2 | 8 | 45* | 3 | 7
Cc1cccc(C(=O)Nc2sc(C)c(-c3ccccc3)c2C#N)c1 | -22 | 7 | -40 | 17* | 2 | 3
C[C@@H](C(=O)NNC(=O)c1ccc(Cl)cc1)N1C(=O)C2CC=CCC2C1=O (stereo not given in full) | -16 | -2 | 12 | 4 | · | ·
CC(=O)NC1C(=O)N(Cc2ccccc2)c2ccc(Br)cc21 (stereo not given) | -1 | -3 | 14 | 0 | · | ·
O=[N+]([O-])c1ccc(/C=N/Nc2nc(NCc3ccccc3)nc(N3CCOCC3)n2)cc1 | 9 | 3 | -14 | -4 | · | ·
OC(CN1CCN(c2cccc(Cl)c2)CC1)c1ccc(F)cc1 (stereo not given) | -72 | 7 | -32 | 19* | 7 | 27*
Cc1ccc(C(c2sc3nc(C)nn3c2O)N2CC(C)OC(C)C2)cc1 (stereo not given) | 13 | -2 | 13 | 4 | · | ·
COc1ccc(C(=O)Nc2ccc(OC)c([N+](=O)[O-])c2)cc1Br | 12 | -2 | 10 | 1 | · | ·
O=C(CN1CCN(S(=O)(=O)c2ccc(Cl)cc2)CC1)NC1CCCC1 | 0 | -1 | 3 | 0 | · | ·
Cc1ccnc2ccc(SC(F)(F)F)cc12 | 1 | 0 | 2 | 0 | · | ·
CCCCCCn1c2c(c(=N)c3c1CCC3)CCC2 | -11 | -3 | 18 | -1 | · | ·
COC1=C(c2ccccc2)C(=O)c2ccccc2C1=O | 36 | 8 | -57 | -3 | · | ·
CCOc1cc(C(=O)OCc2ccc([N+](=O)[O-])cc2)ccc1OCC(=O)N1CCOCC1 | -43 | 0 | 0 | 17* | 1 | 1
SMILES | HTR5A inv ag | MOR-DOR ag-1 | OPRM1-OPRD1 inv | HTR5A ag ctr | MOR-DOR ag-2 | HTR5A ag confirm
O=c1[nH]c2ccccc2cc1-c1nnn(-c2ccc(Cl)c(Cl)c2)n1 | -61 | -4 | 21 | 18* | 2 | -3
CC(C)[C@H](NS(=O)(=O)c1ccccc1)C(=O)OCC(=O)NC(=O)NC1CCCCC1 | 2 | 5 | -24 | -1 | · | ·
Cn1c(CN2CCCCC2)nc2cc(NC(=O)c3ccc(Cl)cc3)ccc21 | -146 | 2 | -9 | 39* | 2 | 44*
CC(=O)Nc1cccc(/C(C)=N/NC(=O)c2cccc(S(=O)(=O)N3CCOCC3)c2)c1 | -24 | -1 | 5 | 0 | · | ·
CC(C)c1ccc(NC(=S)NC2CCCCCC2)cc1 | -43 | 4 | -20 | 16* | 27* | 4
Cc1cc(C(C)(C)C)c(O)c(C)c1CC1=NCCN1 | -232 | -1 | 6 | 84* | 0 | 86*
O=C(COC(=O)/C=C/c1ccc(C(F)(F)F)cc1)NC(=O)NCc1ccco1 | -48 | 1 | -2 | 20* | 119* | 1
Cc1ccccc1OCc1n(CC(=O)OC2CC(C)CCC2C(C)C)c2ccccc2[n+]1C (stereo not given) | -51 | 4 | -21 | 18* | 14 | 7
O=C(NCC1CCCO1)c1ccc(Oc2ccc([N+](=O)[O-])cc2Cl)cc1 (stereo not given) | -49 | 3 | -25 | 17* | -4 | -8
CC(C)(C)OC(=O)C[C@@H]1C/C=C\C[C@@H](CC(=O)N[C@H](CO)Cc2ccccc2)C(=O)N2CCC[C@@H]2COC1=O | 2 | -3 | 18 | 16* | 23* | -1
CCCNS(=O)(=O)c1ccc(OCC(=O)Nc2ccc3c(c2)OCCO3)cc1 | 7 | -1 | 6 | -3 | · | ·
CCCCN(C(=O)c1cccs1)C1CCS(=O)(=O)C1 (stereo not given) | -9 | -2 | 12 | 3 | · | ·
COc1ccccc1NCC(=O)N/N=C/c1sccc1C | -74 | 3 | -16 | 26* | 2 | 6
CC(NC(=O)CN1CCN(C(=O)c2cccs2)CC1)c1ccc(F)cc1F (stereo not given) | -3 | -5 | 20 | 0 | · | ·
CC(C)(Cc1ccccc1)/[N+]([O-])=C\c1ccc(C(F)(F)F)cc1 | 7 | 5 | -27 | -2 | · | ·
Cc1cccc(C(=O)NCC(c2ccco2)N(C)C)c1 (stereo not given) | 2 | 1 | -5 | -1 | · | ·
NC(CSC1(c2cccc3ccccc23)c2ccccc2-c2ccccc21)C(=O)O (stereo not given) | -6 | 4 | -19 | 2 | · | ·
COc1ccc(NC(=O)NCCN2CCN(c3cccc(Cl)c3)CC2)cc1 | -58 | 3 | -17 | 19* | 15 | 23*
COc1ccccc1C(CNC(=O)c1cccc(NS(=O)(=O)c2ccc(C)c(F)c2)c1)N1CCCC1 (stereo not given) | -97 | 1 | -4 | 44* | 2 | 41*
CN(C)c1cccc(NC(=O)Cc2ccc(F)cc2)c1 | 12 | -1 | 8 | 18* | 1 | 8
COc1cc(/C=C/C(=O)O)cc(OC)c1OC | -138 | -1 | 4 | 39* | 1 | -4
CC(NC(=O)c1ccco1)c1ccc2c(c1)OCCO2 (stereo not given) | -14 | 0 | 0 | 15* | 2 | -3
Cc1ccc(S(=O)(=O)CCC(=O)OCC(=O)N2c3ccccc3CC2C)cc1 (stereo not given) | -76 | 1 | -4 | 29* | 0 | 33*
COc1ccc(C2=NN(S(=O)(=O)c3ccccc3)C(c3ccccc3)C2)cc1 (stereo not given) | -4 | -2 | 11 | 2 | · | ·
N#Cc1ccsc1NC(=O)c1cccc(-n2cnnn2)c1 | 9 | 1 | -8 | 1 | · | ·
O=C(NCCc1ccc2c(c1)OCCO2)c1ccccn1 | -7 | -2 | 15 | 2 | · | ·
